# An excerpt weighted towards active compounds, which were near 3.2% of everything screened.
# Rtt109 Vps75 = C. albicans Rtt109 histone acetyltransferase inhibition; Q5AAJ8; purified Rtt109/Vps75, ThioGlo CoA-SH fluorescence, 4 h; inhibition, % at 34.9 µM; hit rate 0.16% among 330,000;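 active = inhibition of at least 50% in every replicate; inconclusive = best replicate reaches 50% inhibition but some replicates fall short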
# SMARCA2 act = increases SMARCA2 function in MMTV reporter cells; activation, % at 9.1 µM; MG213 cells, MMTV-luciferase reporter, dexamethasone, overnight; hit rate 1% among 370,000; AID 652017; in the data active = activation above about 7.8%
# Dyrk1A ADPGlo = blocks rat Dyrk1A kinase activity. ADP-Glo luminescence, NFATc1 peptide. inhibition, % at 12.5 µM. hit rate 0.43% among 310,000. Q63470; in the data active = inhibition above about 50%
# esBAF inh = inhibitors of esBAF chromatin remodeling in mouse ES cells. Bmi1-luciferase knock-in reporter, 24 h; 100% = twice the neutral-well signal. reporter increase, % at 12.5 µM. hit rate 2% among 350,000. AID 602393; in the data active = activation above about 40%; inconclusive = no clear call, values can overlap the other calls;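 also: a rise in the Bmi1 reporter signal indicates esBAF inhibition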
# CDK5 p35 inh = blocks human CDK5/p35 kinase activity; Recombinant CDK5/p35, ADP-Glo luminescence, 60 min; Q00535+Q15078; hit rate 0.01% among 330,000; inhibition, % at 10 µM;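 active = highest replicate inhibition of at least 50% and at least 75% of replicates reaching 50%; inconclusive = only one of the two criteria met; inactive = both criteria failed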
# dFosB activator = enhances mouse delta FosB homodimer DNA binding; P13346; purified delta FosB, TAMRA-CDK5 oligo fluorescence polarization; percent of positive-control signal above neutral wells; activation, % at 25 µM; hit rate 0.99% among 340,000; AID 493131;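 active = mean activation above about 17%, with every replicate also reaching it, limit read from the data, passing the limit was not always enough; inconclusive = only one of the two conditions met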
# Target sequence (P13346 whole entry, looked up): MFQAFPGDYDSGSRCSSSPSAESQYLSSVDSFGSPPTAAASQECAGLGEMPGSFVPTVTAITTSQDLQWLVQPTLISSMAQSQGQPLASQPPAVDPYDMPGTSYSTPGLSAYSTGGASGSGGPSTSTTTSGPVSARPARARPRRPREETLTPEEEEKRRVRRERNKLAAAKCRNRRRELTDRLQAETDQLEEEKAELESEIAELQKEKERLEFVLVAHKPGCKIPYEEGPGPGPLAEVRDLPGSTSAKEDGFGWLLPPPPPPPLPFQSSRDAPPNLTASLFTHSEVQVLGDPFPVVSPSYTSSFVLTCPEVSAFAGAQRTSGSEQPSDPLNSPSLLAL
# SMARCA2 conf = confirmation of SMARCA2 (BRM) function activators; activation, % at 9.1 µM; hit rate 30% among 3,500; MG213 cells, MMTV-luciferase with dexamethasone, luminescence, overnight; MG213 cells expressing E1A, Rb sequestered; DMSO wells 0%, reference activator 100%; shares compounds with SMARCA2 act;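 active = activation above its plate's cutoff, the mean activation of tested wells plus 3 SD, cut at about 7.9% in these data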
# VP16 Luc act = activates GAL4-VP16 luciferase, flagging SMARCA2 activator hits. shares compounds with SMARCA2 act. HEK293 GAL4-VP16 pG5luc reporter, luciferase luminescence; scaled: DMSO wells 0%, SAHA wells 100%. activation, % at 9.1 µM. hit rate 41% among 3,500. AID 686939;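 active = activation above the solvent-only control well mean plus 3 SD, averaged across control plates, cut at about 5.2% in these data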
# Numbers stand for hits; - = inactive; ? = inconclusive; . = no result shown.
SMILES,Rtt109 Vps75,SMARCA2 act,Dyrk1A ADPGlo,esBAF inh,CDK5 p35 inh,dFosB activator,SMARCA2 conf,VP16 Luc act
CCOC(=O)C1=C(CSc2nc(-c3ccccc3)ccc2C#N)OC(N)=C(C#N)C1c1ccccc1 (configuration not stated),-,-,-,?,-,-,.,.
O=C(c1cnccn1)N1CC[C@@H]2[C@@H](CO)Nc3ccc(-c4ccccc4F)cc3[C@@H]21,.,.,.,-,.,.,.,.
COc1cccc(-c2nn3c(-c4cccc(C)c4)nnc3s2)c1,-,11,-,-,-,-,-,-
CC(C)NC(=O)N(C)C[C@H]1Oc2ncc(C#Cc3ccc(F)cc3)cc2C(=O)N([C@@H](C)CO)C[C@H]1C,.,.,.,-,.,.,.,.
Cc1ccc(NNC(=O)c2c(F)cccc2Cl)cc1C,-,8.1,-,.,-,-,-,-
CCOc1ccc(NC(=O)Cn2cc(C(C)=O)c3ccccc32)cc1,-,-,-,-,-,-,.,.
Nc1cc(C2CCCC2)nn1-c1ccccc1,-,9.0,-,-,-,-,18.0,-
COc1ccc(NC(=O)C2C(c3ccc4c(c3)OCO4)=Nc3ccccc3N2C(C)=O)cc1 (configuration not stated),.,9.2,.,.,.,.,8.0,6.4
C[C@@H]1CN([C@@H](C)CO)C(=O)c2cc(NC(=O)Nc3ccc(F)cc3)ccc2O[C@@H](C)CCCCO[C@H]1CN(C)Cc1ccncc1,.,.,.,-,.,.,.,.
CN(C)C(=O)CSc1cccc2cccnc12,-,11.6,-,-,-,-,-,-
CCCC(=O)Nc1ccc2c(c1)OC[C@H](C)N(C(=O)C1CCCC1)C[C@H](C)[C@@H](OC)CN(C)C2=O,.,.,.,-,.,.,.,.
CC(=O)c1cc(C#N)c(SCC(=O)O)nc1C,-,-,-,.,-,-,.,.
CN(C)CC(=O)Nc1ccc2c(c1)[C@@H]1C[C@H](CC(=O)NCCc3ccccc3)O[C@@H](CO)[C@@H]1O2,.,.,.,-,.,.,.,.
CCCS(=O)(=O)NC(=O)C1(C)CCCN(C(=O)c2ccccc2C(F)(F)F)C1 (configuration not stated),.,8.1,.,-,.,.,-,-
CCc1ccc(NCc2nc3ccccc3c(=O)[nH]2)cc1,-,8.3,-,-,-,-,11,14
Cn1c(=O)c2cc(S(=O)(=O)NC(C(=O)Nc3cccnc3)c3ccccc3)ccc2n(C)c1=O (configuration not stated),-,10.1,-,-,-,-,-,-
O=C(NCC1CCCO1)c1ccc2nc(N3CCCCC3)sc2c1 (configuration not stated),-,-,-,-,-,-,.,.
c1ccc2c(c1)Cc1cc3ccccc3nc1-2,-,8.8,-,-,-,-,13,10
COc1cc(C2Nc3ccccc3C(=O)N2c2ccc(Cl)cc2)c(Cl)cc1OCC(=O)O (configuration not stated),-,10,-,.,-,-,12,9.5
N#CCCN1CCN(C2=NC(=O)/C(=C\c3cccs3)S2)CC1,?,8.8,-,.,-,-,-,-
OCCN(Cc1ccccc1)Cc1ccc(Cl)cc1Cl,-,8.2,-,-,-,-,-,-
Cc1noc(C)c1S(=O)(=O)Nc1ccc2c(c1)C(=O)N([C@H](C)CO)C[C@@H](C)[C@@H](CN(C)C(=O)CCCN(C)C)OCCCC[C@@H](C)O2,.,.,.,-,.,.,.,.
CO[C@H]1CN(C)C(=O)c2cc(NC(=O)Nc3ccc(Cl)cc3)ccc2OC[C@@H](C)N(C(=O)Nc2c(C)noc2C)C[C@H]1C,.,.,.,-,.,.,.,.
O=[N+]([O-])c1ccccc1Nc1nc(-c2cccnc2)cs1,-,9.2,-,-,-,-,9.6,7.7
C[C@@H]1CN([C@H](C)CO)C(=O)c2cc(C3=CCCCC3)cnc2O[C@@H]1CN(C)C(=O)Cc1cccnc1,.,.,.,-,.,.,.,.
CC(=O)c1nn(-c2cccc(Br)c2)cc1C(=O)c1ccco1,.,8.4,-,-,-,-,-,-

# Bioassay records from PubChem.
